Screening data deposited in PubChem BioAssay by National Center for Advancing Translational Sciences (NCATS).
VDR inhibitor = blocks the human vitamin D receptor; P11473; VDR-SRC2-3 peptide fluorescence polarization, 2 h; Potency, µM, usual class: inhibitors; 400,000 compounds, 0.93% hits; AID 504847
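VDR–SRC2-3 interaction, FP format. Cmpds 23 nl via pintool, brief spin, 2 h ambient incubation.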
JMJD2A Tudor = inhibitors of human JMJD2A Tudor domain | AID 504339 | AlphaScreen JMJD2A-Tudor / H3K4me3 peptide binding | Potency, µM (doses to about 114 µM), actives largely listed as inhibitors | 390,000 compounds, 4.4% hits; further: nearly all actives have a fitted effect of over 50% in size
PLK1 PBD inh = blocks phosphopeptide binding to human PLK1 polo-box domain | P53350 | Plk1 PBD binding of FITC phosphopeptide, fluorescence polarization | Potency, µM, actives largely listed as inhibitors | 360,000 compounds, 2.8% hits; further: series mostly up to about 57 µM; nearly all actives have a fitted effect of over 65% in size
BAZ2B inh = blocks human BAZ2B; Q9UIF8; AID 504333; 360,000 compounds, 4.4% hits; Potency, µM (doses to about 114 µM), usual class: inhibitors; AlphaScreen BAZ2B-H3K14Ac peptide displacement; further: nearly all actives have a fitted effect of over 60% in size
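Inhibition is scored as reduced AlphaScreen emission. The BAZ2B/b-H3(5-23)K14Ac complex (50 nM each) in PBS pH 7.4, 0.01% Tween-20 meets compound (up to 110 uM) for 30 min at RT before bead addition.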
HP1b binding inh = inhibitors of HP1-beta chromodomain binding to methylated histone tails; 390,000 compounds, 0.56% hits; Potency, µM (series often up to 114 µM), usual class: inhibitors; P83916; AlphaScreen HP1-beta / biotin-H3K9me3 peptide binding; further: nearly all actives have a fitted effect of over 70% in size
Target sequence (P83916 whole entry, looked up): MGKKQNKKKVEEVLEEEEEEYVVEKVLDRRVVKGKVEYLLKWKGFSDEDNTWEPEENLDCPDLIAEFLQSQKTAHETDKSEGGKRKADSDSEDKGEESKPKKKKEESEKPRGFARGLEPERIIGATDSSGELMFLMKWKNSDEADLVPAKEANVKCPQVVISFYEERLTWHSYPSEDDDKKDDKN
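AlphaScreen: HP1-beta (50 nM) preformed 30 min with biotin-H3(1-18)K9me3 peptide (50 nM) in PBS pH 7.4, 0.01% Tween-20. Compound added for 30 min at RT, then streptavidin donor/nickel chelate acceptor beads (10 ug/mL) for 30 min.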
G9a block = inhibitors of human histone lysine methyltransferase G9a; Q96KQ7; G9a H3K9 monomethylation, AlphaScreen, 2 h; Potency, µM (titrated, usually from 102 µM), hits mostly inhibitors; 350,000 compounds, 8.8% hits; AID 504332; further: nearly all actives have a fitted effect of over 75% in size
Target sequence (Q96KQ7 913-1193 limits assumed): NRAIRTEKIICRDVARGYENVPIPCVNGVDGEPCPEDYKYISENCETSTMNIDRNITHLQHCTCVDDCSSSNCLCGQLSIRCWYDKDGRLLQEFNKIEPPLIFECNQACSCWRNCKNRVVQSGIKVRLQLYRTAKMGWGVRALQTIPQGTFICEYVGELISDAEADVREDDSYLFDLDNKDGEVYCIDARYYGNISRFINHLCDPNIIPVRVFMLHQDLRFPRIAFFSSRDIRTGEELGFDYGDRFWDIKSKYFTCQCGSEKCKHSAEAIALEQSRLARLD
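Enzyme 20 nM + cpd, 15 min RT; add b-H3K9 pep 500 nM / SAM 20 uM; 2 h RT; anti-H3K9me1 Ab 0.5 ug/mL + SA donor / anti-rabbit acceptor beads 20 ug/mL each, 10 min; AlphaScreen read.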
Large screens that a line does not name were inactive. In the library only some 11% were active in any assay of this set; here they are far more common. The call rests on the fitted dose curve; in most records, active means well fitted curve in the direction sought with a large enough effect; inconclusive means small, poorly fitted or top-dose-only effect, or another doubt; inactive means no such curve, though single readings can be large; an effect the other way counts as inactive or inconclusive.

COc1ccc(NC(=S)N(CCCN2CCC(C)CC2)Cc2cccs2)cc1Cl	PLK1 PBD inh 16.8µM, G9a block inconclusive
COc1ccccc1CNC(=O)c1oc2c(c1C)-c1nn(Cc3ccc(Cl)cc3)cc1CC2	none (no result: PLK1 PBD inh)
Cc1ccc(S(=O)(=O)NC(C(=O)N2CCOCCOCCOCC2)C(C)C)cc1 (stereo not given)	none
O=C(Cc1ccc(NC2=NC3CS(=O)(=O)CC3S2)cc1)N1CCN(c2ccc(F)cc2)CC1 (stereo not given)	none (no result: G9a block)
Cc1cc(N2C(=O)C(O)=C(C(=O)c3cc4ccccc4o3)C2c2cccc(Cl)c2)no1 (stereo not given)	JMJD2A Tudor inconclusive, PLK1 PBD inh inconclusive, G9a block 40µM
O=C(NCCOc1ccccc1)c1ncn[nH]1	JMJD2A Tudor 40µM, BAZ2B inh 50µM, G9a block inconclusive
Cc1ccc(C)c(NS(=O)(=O)c2ccc(NC(=O)CSc3ccc(Cl)cc3)cc2)c1	PLK1 PBD inh 24µM
Cc1[nH]cnc1CSCc1ccc(Cl)cc1	BAZ2B inh inconclusive, G9a block 25µM
COc1ccc(C(=O)NN2CC(O)=C(c3nc4ccccc4n3C)C2=N)cc1OC	JMJD2A Tudor 4.5µM
N=c1c(C(=O)NC2CCCCC2)cc2c(=O)n3ccccc3nc2n1CCc1ccccc1	none
O=C1CSc2ccc(C(=O)Nc3cccc(S(=O)(=O)Nc4ccc(Br)cc4)c3)cc2N1	JMJD2A Tudor inconclusive, PLK1 PBD inh 21.2µM, BAZ2B inh inconclusive, G9a block inconclusive
O=C(COc1ccc(Cl)cc1)N1CCN(c2ccc([N+](=O)[O-])c(N3CCOCC3)c2)CC1	JMJD2A Tudor inconclusive
O=C(NNC(=O)c1ccc(NC(=O)c2ccccc2)cc1)c1ccccc1	JMJD2A Tudor inconclusive, BAZ2B inh inconclusive, G9a block inconclusive
CSc1ccc(/C=N/N2CCN(Cc3ccc(C)cc3C)CC2)cc1	JMJD2A Tudor 56.2µM, BAZ2B inh 44.7µM, G9a block inconclusive
CNC(=S)N(CCc1c(C)[nH]c2ccc(C)cc12)Cc1cc(OC)c(OC)c(OC)c1	JMJD2A Tudor inconclusive, BAZ2B inh 39.8µM, G9a block 50.1µM
CCN(CC)c1ccc(NC(=O)CN(C)S(=O)(=O)c2cccc3nsnc23)c(C)c1	JMJD2A Tudor inconclusive, HP1b binding inh inconclusive, G9a block 17.8µM (no result: PLK1 PBD inh, BAZ2B inh)
Nc1cc(OCc2ccccc2)ccc1OCc1ccccc1	JMJD2A Tudor inconclusive (no result: BAZ2B inh, G9a block)
COC(=O)CS(=O)(=O)c1cccc2cccnc12	PLK1 PBD inh 29.9µM
CCn1c(C2CCN(S(=O)(=O)c3ccc(OC)cc3)CC2)n[nH]c1=S	JMJD2A Tudor 6.3µM, G9a block 14µM
CNC(=O)c1[nH]cnc1C(=O)N[C@@H](C)C(=O)OCc1ccccc1	BAZ2B inh 50µM
CCCS(=O)(=O)C/C(N)=N/OC(=O)c1ccccc1Cl	G9a block 40µM
Cc1ccc(-n2c(Cc3cccn3C)nnc2SCC(=O)N2CCc3ccccc32)cc1	JMJD2A Tudor inconclusive, BAZ2B inh 50.1µM, HP1b binding inh inconclusive, G9a block 44.7µM
CCN(CC)c1ccc(NC(=O)COc2ccccc2C)cc1S(=O)(=O)Nc1ccccc1OC	VDR inhibitor inconclusive, JMJD2A Tudor inconclusive, PLK1 PBD inh 5.3µM, HP1b binding inh inconclusive, G9a block 10µM
CC(C)OP(=O)(c1ccc(N(C)C)cc1)C(O)c1ccc(N(C)C)cc1 (stereo not given)	JMJD2A Tudor 4.5µM
C#CCOC(=O)c1cc(Cl)c(=O)n(Cc2ccc(Cl)cc2Cl)c1	none
Cc1cc2oc(=O)cc(CSc3nnc(-c4cccs4)o3)c2cc1C(C)C	JMJD2A Tudor 89µM, PLK1 PBD inh 24µM, G9a block 35µM
O=C(CSc1nnc(Cc2ccccc2)c(=O)[nH]1)Nc1ccccc1	none
O=C(CC1C(=O)NCCN1Cc1ccc(-c2ccccc2)cc1)NCCOc1cccnc1 (stereo not given)	G9a block 50µM
O=C(/C(=C/c1cccnc1)n1ccnc1)c1ccc(Cl)cc1Cl	VDR inhibitor 50µM, PLK1 PBD inh inconclusive, BAZ2B inh inconclusive
Cc1ccsc1CN(C)C(=O)CN1C(=O)NC2(CCCCC2C)C1=O (stereo not given)	G9a block inconclusive
Cc1[nH]nc2c1C(c1ccc(-c3ccccc3C#N)o1)C(C#N)=C(N)O2 (stereo not given)	JMJD2A Tudor inconclusive, PLK1 PBD inh 30µM, G9a block 20µM
CC(C)C(=O)N(Nc1nc2ccccc2s1)C(=O)C(C)C	none
CCOc1cc(/C=C2\SC(=S)N(NS(=O)(=O)c3ccccc3)C2=O)ccc1O	BAZ2B inh inconclusive
CCN(CC)C(=O)CN(C)S(=O)(=O)c1cccc2nsnc12	none
O=C(CCCCCn1c(=O)[nH]c2ccccc2c1=O)N1CCN(c2cccc(C(F)(F)F)c2)CC1	none (no result: PLK1 PBD inh)
Cc1ccc(C(C)C)c(OCC(=O)Nc2c(C(=O)c3ccc(F)cc3)oc3ccccc23)c1	none (no result: PLK1 PBD inh)
CC(=O)N1CCN(CC(=O)Nc2cc([N+](=O)[O-])ccc2Cl)CC1	G9a block 40µM
CCn1ccc2c(OCC(=O)Nc3ccc(C(C)=O)cc3)cccc2c1=O	none (no result: PLK1 PBD inh)
O=c1c(/C=N/OCc2ccc(Cl)cc2Cl)c[nH]n1-c1cccc(Cl)n1	none
COc1ccc(CC(=O)NCc2nnc(SCC(=O)c3ccc(OC)cc3)n2C)cc1	none
CC1CCc2c(sc3nnn(CCCCOc4ccc(Cl)cc4)c(=O)c23)C1 (stereo not given)	JMJD2A Tudor inconclusive, G9a block 13µM (no result: PLK1 PBD inh)
S=C1NC2=C(CCC/C2=C\c2ccc(Cl)cc2)C(c2ccc(Cl)cc2)N1 (stereo not given)	VDR inhibitor inconclusive, PLK1 PBD inh inconclusive (no result: G9a block)
CS(=O)(=O)N(Cc1ccc(Cl)cc1)c1ccc(C(=O)N2CCN(c3ccccc3)CC2)cc1	JMJD2A Tudor 89µM, BAZ2B inh inconclusive, G9a block 7.9µM
O=C(CNC(=O)c1ccco1)OCC(=O)c1ccc([N+](=O)[O-])cc1	VDR inhibitor inconclusive, PLK1 PBD inh inconclusive, G9a block 25.1µM
CN1N=C2c3ccccc3CCC2C1c1ccc(Cl)cc1 (stereo not given)	none
Cc1cccc(C)c1NC(=O)CN(C)C(=O)C1=COCCO1	G9a block inconclusive
Oc1cccc(CN2CCOCC2)c1O	VDR inhibitor inconclusive, JMJD2A Tudor 10µM, HP1b binding inh 71µM (no result: BAZ2B inh, G9a block)
CC1CCCN(C(=O)C2CCN(C(=O)Nc3ccccc3)CC2)C1 (stereo not given)	none
COc1cccc(C(Nc2ccccc2)c2ccc3ccc(C)nc3c2O)c1 (stereo not given)	none (no result: VDR inhibitor, JMJD2A Tudor, BAZ2B inh, HP1b binding inh, G9a block)
